# Data as given in PubChem BioAssay AID431 (Sanford-Burnham Center for Chemical Genomics, 2006).
# The campaign covered roughly 63,000 compounds. About 1,100 (1.7%) were called active. The full list was thinned out, with actives kept by preference. Potency and affinity values are given separately. Unmarked numbers belong to inactive results.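 The calls were made as follows: active = compounds whose percent cytotoxicity in the single-dose primary screen, scaled between solvent and toxic-drug controls, exceeds 50; inactive = the rest.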
# Test: viability loss of HPDE-C7K cells – cell-based, fluorescence, HTS, primary screen (AID 431);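 also: 0% = DMSO solvent wells and 100% = doxorubicin-treated wells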
# Conditions: HPDE-C7K KRASV12 cells, Alamar Blue viability, 48 h; at 10 µM; active compounds read high
row,SMILES,cytotoxicity
1,Cc1nnn(C23CC4CC(CC(C4)C2)C3)n1,4.5%
2,OCCN1CCN(c2ncnc3c2sc2nc(N4CCOCC4)c4c(c23)CCC4)CC1,39.9%
3,Cc1c(C(=O)NCc2ccoc2)oc2ccc3c(c12)C(=O)CC(C)(C)O3,36.4%
4,O=C(CSc1nnc(NCc2ccccc2)s1)c1ccco1,-6.2%
5,Oc1ccc(-c2nc(-c3ccc(O)c(O)c3)cs2)cc1,79.5% (active)
6,CCOc1cc(S(=O)(=O)NCCN2CCOCC2)c(C)cc1C,-17.8%
7,O=C(Nc1ccc2nc(-c3ccccc3)oc2c1)c1ccco1,71.7% (active)
8,CCCCc1ccc(-c2ccc(C)cc2O)nc1,-28%
9,CCC1CCCCN1S(=O)(=O)c1ccc(C(=O)Nc2nnc(-c3cccs3)o2)cc1 (stereo not drawn),11.8%
10,Cc1csc(NC(=O)CSc2ncnc3c2cnn3-c2ccccc2Cl)n1,31.8%
11,CCN(Cc1ccccc1)Cc1c(F)cccc1F,-14.3%
12,O=C(CN1C(=O)c2ccccc2S1(=O)=O)NC1CCCCCC1,1.2%
13,COc1ccccc1-n1nnnc1SCc1ccccc1,-10.6%
14,Cc1cc(N2CCC(C(=O)Nc3ccc(F)cc3)CC2)nc(-c2ccccc2)n1,-0.7%
15,Cc1cc(C)c(S(=O)(=O)N2CCN(CCO)CC2)c(C)c1,-4.9%
16,COc1ccc(OC)c(C2C(C#N)=C(N)Oc3cc(N)ccc32)c1 (stereo not drawn),9.4%
17,Cc1ccc(S(=O)(=O)Cn2nnnc2C(C(C)C)N2CCN(C(=O)c3ccco3)CC2)cc1 (stereo not drawn),-8.7%
18,CCc1nnc(NC(=O)CN2CCN(c3ccccc3OC)CC2)s1,-2.9%
19,COc1ccc(-c2nnn(CC(=O)c3ccc4c(c3)OCCO4)n2)cc1OC,0.3%
20,Cc1ccc(C2(C(F)(F)F)NC(=O)N3CCN=C3S2)cc1 (stereo not drawn),76.6% (active)
21,CCCn1c(SCCN2C(=O)c3ccccc3C2=O)n[nH]c1=O,2.1%
22,COc1ccccc1-c1nnc2n1N=C(C)CS2,-13.6%
23,CCCC(=O)c1ccc(N2CCN(C(=O)c3ccc(Br)cc3)CC2)c(F)c1,-6.7%
24,Cc1ccc(-n2c(SCC(=O)Nc3ccc4c(c3)OCO4)nnc2-c2ccoc2C)cc1,17%
25,CC1CN(S(=O)(=O)c2cn(C)c(=O)n(C)c2=O)CC(C)O1 (stereo not drawn),14.8%

row,SMILES,cytotoxicity
1,O=C(NCc1cccc(F)c1)c1noc2c1CCCC2,-1.2%
2,CC(C)OC(=O)CSc1nnc(-c2cnccn2)n1C,-7.5%
3,Cc1cc(O)ccc1Nc1nc(-c2sc(N)nc2C)cs1,13%
4,Clc1ccc(Cc2noc(Cc3ccccc3)n2)cc1Cl,-5%
5,Cc1ccc2oc(-c3cccc(NC(=O)C4CCCO4)c3)nc2c1 (stereo not drawn),3.3%
6,CC(=O)Oc1ccc(N(C(C)=O)S(=O)(=O)c2cccs2)cc1,8.2%
7,Cc1[nH]c2ccccc2c1NC(=O)CN1CCN(c2cccc(C(F)(F)F)c2)CC1,70% (active)
8,O=C(CN1C(=O)CCS(=O)(=O)c2ccccc21)Nc1cccc(Cl)c1,2.5%
9,CCCn1c(=C(C#N)C#N)s/c(=C2\C=Cc3ccccc3N2CC)c1=O,6%
10,CCn1c2ccccc2c2cc(Nc3cc(C)nc4ncnn34)ccc21,74.4% (active)
11,CCOc1ccc(-c2[nH]ncc2Oc2ccccc2OC)c(O)c1,61.4% (active)
12,Cc1ccc(CNc2nc3c([nH]2)c(=O)n(C)c(=O)n3C)cc1,-19.3%
13,CCOC(=O)C1=C(C)NC(SCc2cc(=O)[nH][nH]2)=C(C#N)C1c1cccs1 (stereo not drawn),41.8%
14,O=C(CCn1c(=O)[nH]c2ccccc2c1=O)N1CCN(c2cccc(C(F)(F)F)c2)CC1,-4.3%
15,CSc1ccccc1NC(=O)c1ccco1,4.6%
16,CC(=O)C1=C(O)C(=O)N(CCN2CCOCC2)C1c1ccc(N(C)C)cc1 (stereo not drawn),-11.6%
17,CCN(CC)c1ccc2c(C)c(CN3CCOCC3)c(=O)oc2c1,26.6%
18,Cc1cnc(NC(=O)COc2ccccc2)s1,1.6%
19,Cc1cccc(OCCCN2CCCCCC2)c1,18.4%
20,CCc1nnc(NC(=O)CSc2nnc(Cc3cccn3C)n2C)s1,4%
21,Nc1cc(C(=O)N2CCCC2)cc(C(=O)N2CCCC2)c1,6.7%
22,CCOC(=O)Cc1nn2c(=O)cc(C)nc2s1,-0.8%
23,Cc1nc2ccccc2c(=O)n1/N=C/c1cccnc1,20.1%
24,COc1ccc(S(=O)(=O)N2CCN(c3ncnc4c(-c5ccccc5)nsc34)CC2)cc1,-20.8%
25,CCOC(=O)C1=C(c2ccccc2)NC(SCC(=O)Nc2ccccc2C)=C(C#N)C1c1ccco1 (stereo not drawn),39%

row,SMILES,cytotoxicity
1,CCCc1cc(C(=O)Cc2ccc(C(=O)OCC)o2)c(O)cc1O,24.5%
2,Cc1ccc(C2N(c3cccc(Cl)c3)C(=O)C3CCCN32)o1 (stereo not drawn),-0.1%
3,O=C(NCCCN1CCN(c2ccccc2F)CC1)C1CCC(=O)N1C1CCCC1 (stereo not drawn),-6.6%
4,O=C(NCc1cccs1)c1noc2c1CCCC2,5.2%
5,O=C(COC(=O)c1ccc(Br)c(S(=O)(=O)N2CCOCC2)c1)NCC1CCCO1 (stereo not drawn),-3.7%
6,CCc1cc(C(=O)COc2ccccc2F)c(O)cc1O,-13.8%
7,CN(C)c1ccc2c(c1)OC(N)=C(C#N)C2c1cccc(F)c1 (stereo not drawn),55.5% (active)
8,CCn1c(CNc2nc(-c3ccccc3)cs2)nnc1SCC(=O)NCc1ccco1,-32.7%
9,CCN(CC)CCN1C(=O)C(=O)/C(=C(/O)c2ccc(Cl)cc2)C1c1ccncc1 (stereo not drawn),-16.4%
10,Cc1cc(NC(=O)c2ccc(Cn3nc(C)c(Br)c3C)o2)no1,6.8%
11,CCCOc1ccc(N2C(=O)C3ON(c4ccccc4)C(c4ccc(O)c(OC)c4)C3C2=O)cc1 (stereo not drawn),81.7% (active)
12,CCOC(=O)c1ccc(NC(=O)CN2CCc3ccccc3C2)cc1,53.1% (active)
13,CCCCCCc1cc2cc(-c3nnc(-c4ccccc4O)o3)c(=O)oc2cc1O,55.8% (active)
14,CN1C(=O)CC(N2CCN(C(c3ccccc3)c3ccccc3)CC2)C1=O (stereo not drawn),-16.6%
15,O=C(COc1ccc(Cl)cc1)Nc1ccc2oc(-c3ccncc3)nc2c1,-3%
16,CC1CCCCN1S(=O)(=O)c1ccc(C(=O)Nc2nnc(-c3ccccc3Cl)o2)cc1 (stereo not drawn),56.7% (active)
17,CCOC(=O)c1cc2c(=O)n3cccc(C)c3nc2n(CCc2ccccc2)c1=N,-6.7%
18,Cc1cccc(OCCCc2c(C)n[nH]c2C)c1,12.8%
19,COc1ccc(S(=O)(=O)Cc2ccc(C(=O)NC3CC3)o2)cc1,-11.3%
20,Nc1c(C(=O)NC2CCCC2)c2nc3ccccc3nc2n1/N=C/c1cccnc1,66.8% (active)
21,CCn1ncc(C2=NOC(C(=O)NCc3ccc(Cl)cc3)C2)c1C (stereo not drawn),59.3% (active)
22,O=C(COc1ncnc2ccc(Br)cc12)Nc1ccc(N2CCOCC2)cc1,-7.7%
23,Cc1csc(SCc2c(C(=O)O)oc3ccccc23)n1,-0.8%
24,CNCCCN1c2ccccc2CCc2ccccc21,17.5%
25,CCCCOC(=O)CSC1=C(C#N)C(c2ccc3c(c2)OCO3)CC(=O)N1 (stereo not drawn),21.6%

row,SMILES,cytotoxicity
1,CCc1nnc(NC(=O)c2ccc(S(=O)(=O)N3CCCCC3C)cc2)s1 (stereo not drawn),-7.7%
2,COc1ccc(S(=O)(=O)C(C#N)c2nc3ccccc3nc2N2CCCC(C)C2)cc1 (stereo not drawn),60.2% (active)
3,COc1ccc(C2CC(=O)c3cnc(N4CCN(Cc5ccccc5)CC4)nc3C2)cc1 (stereo not drawn),4.1%
4,O=C(Nc1ccc2c(c1)oc1ccccc12)c1ccncc1,7.8%
5,Cc1cccc(N(CC(=O)NC2CCCCC2)C(=O)CCC(=O)Nc2cc(C)ccn2)c1,-11.1%
6,CC1CC(C)CN(c2nc3c(c(=O)[nH]c(=O)n3C)n2CCSc2nc3ccccc3o2)C1 (stereo not drawn),2.4%
7,O=C(c1ccc(F)cc1)c1ccc(N2CCCC2)cc1,-11%
8,Cc1ccc(-c2cc(-c3ccc(Cl)cc3)c(C#N)c(N)n2)o1,74.2% (active)
9,Cc1cc(C2=CC(C)(c3cc(C)oc3C)Nc3nc(C(F)(F)F)nn32)c(C)o1 (stereo not drawn),56.2% (active)
10,O=C(Cn1nnc(-c2cc(Cl)ccc2-n2cnnn2)n1)N1CCCc2ccccc21,-0.5%
11,COC(=O)C1=C(C)N=C2SCCC(=O)N2C1c1cccs1 (stereo not drawn),12.3%
12,CN1CCCC(OC(=O)c2cc(Cl)ccc2Cl)C1 (stereo not drawn),-23.9%
13,Cc1ccc(S(=O)(=O)Cc2ccc(C(=O)N3CCN(c4cc(C)ccc4C)CC3)o2)cc1,20.6%
14,CCN(CC)CCCN1C(=O)C(=O)/C(=C(/O)c2cc(C)ccc2C)C1c1cccnc1 (stereo not drawn),-4.8%
15,Brc1ccc(-c2nnc(-c3ccccc3Br)o2)cc1,-2.3%
16,C=COC(=O)CSc1nc(-c2cccs2)ccc1C#N,40.6%
17,Fc1cccc2sc(Nc3nnc(-c4ccccc4)o3)nc12,44.8%
18,Cc1ccc(S(=O)(=O)C(C#N)c2nc3ccccc3nc2N2CCCC2)cc1 (stereo not drawn),34.2%
19,O=C(NC1CCCc2ccccc21)C1CCN(S(=O)(=O)c2cnc[nH]2)CC1 (stereo not drawn),-2.5%
20,COc1cccc(C2=NOC(C(=O)NCc3ccc(F)cc3)C2)c1 (stereo not drawn),49.7%
21,O=C(Nc1ccc(Oc2ccc(NC(=O)c3ccco3)c(NC(=O)c3ccco3)c2)cc1)c1ccco1,29.9%
22,O=C(O)c1cccc(Nc2nc(N3CCOCC3)nc(N3CCOCC3)n2)c1,1.7%
23,COc1cc(NCCCC(C)N)c2ncccc2c1 (stereo not drawn),4.4%
